ELG1 repair inh = blocks ELG1-dependent DNA repair in HEK293T cells; HEK293T ELG1-luciferase reporter, luminescence, 16 h; DNA damage induced by 5-fluorouridine; Potency, µM (titrated, usually from 46.1 µM), for inactives: at the highest dose activity change, negative = inhibition, most hits filed as inhibitors; actives 2.3% (n = 330,000); AID 504467; note: nearly all actives have a fitted effect of over 55% in size
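Quantitative HTS, concentration-response format. 2,000 cells/well co-treated with 5-fluorouridine and compound, 16 hr in 5% CO2 at 37 °C; ONE-Glo luminescence read after 30 min.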
RORgamma inh = ROR gamma (mouse) transcription inhibition; AID 2551; Potency, µM (highest dose often 53.6 µM), inactives show at the top dose activity change, negative = inhibition, usual class: inhibitors; Drosophila S2 Gal4-RORgamma UAS-luciferase reporter, 20 h; P51450; actives 5.4% (n = 310,000); note: nearly all actives have a fitted effect of over 60% in size
Target sequence (P51450 whole entry, looked up, the tested form may be a part): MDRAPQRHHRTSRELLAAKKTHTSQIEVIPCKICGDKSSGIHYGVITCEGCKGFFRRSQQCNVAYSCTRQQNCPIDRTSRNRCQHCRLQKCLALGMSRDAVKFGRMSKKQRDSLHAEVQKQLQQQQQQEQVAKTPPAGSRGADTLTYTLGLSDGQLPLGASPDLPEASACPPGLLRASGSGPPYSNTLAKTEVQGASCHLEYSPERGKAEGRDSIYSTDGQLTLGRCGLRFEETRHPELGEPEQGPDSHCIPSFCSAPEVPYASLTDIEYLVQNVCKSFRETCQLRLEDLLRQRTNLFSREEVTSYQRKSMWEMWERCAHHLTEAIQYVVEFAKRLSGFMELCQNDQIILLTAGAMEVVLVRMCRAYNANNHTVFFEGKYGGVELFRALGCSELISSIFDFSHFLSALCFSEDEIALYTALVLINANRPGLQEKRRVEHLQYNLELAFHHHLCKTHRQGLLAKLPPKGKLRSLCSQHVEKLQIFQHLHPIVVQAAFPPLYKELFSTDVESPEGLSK
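A Gal4/UAS one-hybrid system in insect cells: metallothionein-promoter Gal4–ROR gamma fusion plus Photinus luciferase reporter. Copper sulfate 700 uM final, 20 hr ambient incubation, luminescent detection after 10 min with reagent.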
ALOX12 inh = inhibitors of human 12S-lipoxygenase ALOX12; purified 12hLO, xylenol orange hydroperoxide absorbance; P18054; actives 1.1% (n = 580,000); Potency, µM (top dose mostly 108 µM), without a hit: at the top dose activity change, negative = inhibition, actives largely listed as inhibitors
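Hydroperoxide product was detected by ferrous iron/xylenol orange as the 573 to 405 nm absorbance ratio. Arachidonic acid at 40 uM (final) was turned over for 30 min at room temperature by 150 nM human 12hLO, pH 7.0 Hepes buffer, after 15 min compound preincubation.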
TDP1 cell noCPT = qHTS for Inhibitors of human tyrosyl-DNA phosphodiesterase 1 (TDP1): qHTS in cells in absence of CPT; DT40 Tdp1-/- hTDP1 cells, no CPT, ATP luminescence, 48 h; Potency, µM (doses to about 46.2 µM), inactives show at the top dose activity change, negative = growth inhibition, actives largely listed as inhibitors; actives 15% (n = 420,000); note: nearly all actives have a fitted effect of over 55% in size
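Growth kinetics read by CellTiter-Glo luminescence after ≥48 hr at 37 °C. Cells: DT40 Tdp1-/- stably carrying human TDP1, 400 per well, compound exposure in the absence of CPT (DMSO vehicle).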
DT40 TDP1 CPT = growth inhibition of DT40 Tdp1-/-;hTDP1 cells with camptothecin (screen for TDP1 inhibitors); chicken DT40 Tdp1-/-;hTDP1 cells + 20 nM CPT, ATP luminescence, 48 h; actives 12% (n = 420,000); Potency, µM (top dose mostly 46.2 µM), for the others: at the top dose activity change, negative = growth inhibition, most hits filed as inhibitors; note: nearly all actives have a fitted effect of over 55% in size
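Chicken DT40 Tdp1-/- cells complemented with human TDP1, 400 cells/well, exposed to compounds plus 20 nM camptothecin for at least 48 h at 37 C; viability read as ATP content by CellTiter-Glo luminescence.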
VP16 counter = inhibits Gal4-VP16 luciferase reporter, ROR gamma counter-screen; Drosophila S2 Gal4-VP16 UAS-luciferase, luminescence, 20 h; actives 3.5% (n = 310,000); Potency, µM (titrated, usually from 53.6 µM), inactives show at the top dose activity, negative = inhibition, most hits filed as inhibitors;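 note: Gal4-VP16 expression switched on by copper sulfate through the metallothionein promoter; nearly all actives have a fitted effect of over 50% in size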
Starred values were filed as active, the others as inactive; i = inactive; ? = inconclusive; · = no result given; [ ] = dose if it differs, or a comment. Compounds with a hit are over-represented: about 15% of the library has one in this group of screens. Calls come from the whole dose curve; as a rule, active = well fitted curve in the direction sought with a large enough effect; inconclusive = small, poorly fitted or top-dose-only effect, or another doubt; inactive = no such curve, though single readings can be large; an effect the other way counts as inactive or inconclusive. % is set by controls: 0 for no effect and ±100 for the full control effect; potency is the fitted concentration of half-maximal effect.

SMILES	ELG1 repair inh	RORgamma inh	ALOX12 inh	TDP1 cell noCPT	DT40 TDP1 CPT	VP16 counter
Cc1ccc(S(=O)(=O)N(C)C(C)c2cc3ccccc3o2)cc1C (configuration not stated)	·	·	0%	·	·	·
O=C(Nc1cccc(Cl)c1N1CCOCC1)c1ccc(Br)o1	?	-16%	0%	10µM*	10µM*	-4%
CCCOc1c(Cl)cc(/C=C(/C#N)C(=O)OC)cc1OCC	·	·	9%	·	·	·
CC(C)CNC(=O)CN(c1ccc(Cl)c(C(F)(F)F)c1)S(C)(=O)=O	·	·	7%	·	·	·
COc1ccc(CCCc2nnc(SCC(=O)Nc3nc(C)cs3)n2C)cc1C	?	-41%	0%	26µM*	?	-13%
C[C@H](O)C#Cc1ccc2c(c1)O[C@@H](CN(C)Cc1ccc(-c3ccccc3)cc1)[C@H](C)CN([C@@H](C)CO)S2(=O)=O	·	·	-1%	3.7µM*	2.9µM*	·
Cc1cc(C2C(C#N)=C(N)Oc3n[nH]c(C)c32)c(C)s1 (configuration not stated)	9%	10µM*	?	?	8.2µM*	11µM*
COc1cc2c(cc1OC)C(COc1ccccc1OC)N(C(C)=O)CC2 (configuration not stated)	-18%	5%	1%	-17%	0%	-6%
COC(=O)C1CCNC1 (configuration not stated)	·	·	-71%	·	·	·
Cc1cccc(N2CCN(CCCNc3ncnc4onc(-c5ccc(F)cc5)c34)CC2C)c1 (configuration not stated)	·	·	?	21µM*	?	·
CCOc1cc(/C=C/c2ccc3cccc([N+](=O)[O-])c3n2)ccc1O	-23%	22%	?	18µM*	?	-2%
COc1cc(C(O)c2nc(-c3cccc(F)c3)cs2)ccc1F (configuration not stated)	·	·	-5%	18µM*	?	·
COc1ccc(N2CCN(C(=O)c3ccc(Cl)c(S(=O)(=O)N4CCCC4)c3)CC2)cc1	?	5%	?	?	?	1%
CC(C)CC(=O)N1CCCC(c2noc(COc3ccccc3)n2)C1 (configuration not stated)	·	·	0%	·	·	·
CCCC(=O)N/C(N)=N/c1nc2ccccc2o1	?	10µM*	0%	?	?	-29%
CC1=CC(C)(C)N(S(=O)(=O)c2ccc(F)cc2)c2ccccc21	-2%	-1%	0%	?	26µM*	1%
Cc1c(C(=O)Oc2cccc3cccnc23)cccc1[N+](=O)[O-]	-10%	2.8µM*	-14%	?	?	3.2µM*
NC(N)=NC(N)=Nc1ccc(F)cc1	·	·	3%	·	·	·
CC(C)O/C(=N\S(=O)(=O)c1ccc(Cl)cc1)c1ccccc1	2%	0%	-11%	-9%	-3%	4%
Nc1cccn2c(-c3ccc(Cl)cc3)cnc12	?	-14%	?	18µM*	?	2%
COc1ccc(CNC(=O)Cn2c(-c3cccc(Cl)c3)nc(C)c(CCO)c2=O)cc1OC	·	·	4%	·	·	·
CN1C(=O)C(O)(C2COC(C)(C)CC2=O)c2cc(Br)ccc21 (configuration not stated)	9%	-7%	2%	4.6µM*	5.8µM*	2%
CC(C)CCN1CCC(N2CCN(C(=O)c3cc(F)cc(F)c3)CC2)C1=O (configuration not stated)	·	·	80%	·	·	·
COc1cc(C2=CN(Cc3ccccc3)CCC2=O)cc(OC)c1OC	?	·	-18%	-18%	-28%	·
COc1ccc(OC)c(S(=O)(=O)NCCOC23CC4CC(CC(C4)C2)C3)c1	-9%	2%	-14%	7.3µM*	18µM*	1%
SMILES	ELG1 repair inh	RORgamma inh	ALOX12 inh	TDP1 cell noCPT	DT40 TDP1 CPT	VP16 counter
CCN1CN(CCc2ccccc2)CNC1=S	4%	13µM*	-16%	-1%	-4%	?
CCCC(C)NC(=O)c1csc(CC)c1 (configuration not stated)	·	·	30%	·	·	·
S=C(N=Nc1ccccc1)NNc1ccccc1	?	?	-24%	?	3.7µM*	5%
O=C(CSc1ncc(-c2ccc(F)cc2)o1)Nc1ccccc1C(F)(F)F	·	·	-5%	·	·	·
Cc1cc(OCn2ccc(C(=O)O)n2)ccc1Cl	-11%	?	?	-1%	1%	16µM*
COc1cc2c(cc1OC)C(COc1ccc(C(C)C)cc1)N(C(=O)COc1ccccc1)CC2 (configuration not stated)	·	·	-1%	?	?	·
Cc1cc(Cl)ccc1OCC(=O)NCCOc1nc(N2CCCCC2)nc(N2CCOCC2)n1	-5%	9%	1%	6.5µM*	7.3µM*	7%
CC1CCC(NC(=O)CCn2ccc3cc(S(=O)(=O)N4CCCC4)ccc32)CC1 (configuration not stated)	-4%	26%	-24%	-16%	-22%	-2%
CCCc1cnc2c(c1SCC(=O)Nc1ccc(C)c(Cl)c1)c(=O)n(C)c(=O)n2C	·	·	-25%	?	18µM*	·
CCOc1ccccc1N1Cc2ccccc2C1	2%	-6%	?	-22%	?	17%
COc1ccc(OC)c(NCc2cccn2-c2nnc(N3CCC(C)CC3)s2)c1	·	·	-18%	2.6µM*	2.9µM*	·
O=C(Nc1cccnc1)c1ccc(S(=O)(=O)c2ccc(Cl)cc2)cc1	?	?	-13%	23µM*	?	?
COc1ccccc1C(=O)Nc1cccc(-c2nc3ccccc3o2)c1C	·	·	-15%	·	·	·
COc1ccccc1OCCNC(=O)c1ccc2[nH]c(C)c(C)c2c1	·	·	13%	·	·	·

Compound activity from PubChem.
